In the supplement of paper PMC10037445:
Whole data set: some 2,900 compounds, median “NF-kB SEAP reporter activity, fold change vs agonist alone” near 0.99, cut for the highest 2% near 2.6. The list comes from a sample in which the highest values are over-represented; it also holds similar structures and randomly drawn compounds.

Columns and labels:
[1] = test system: RAW-Dual; experiment: NF-kB SEAP reporter activity, fold change vs agonist alone; cytotoxicity flag (confluency mask): not cytotoxic; higher = enhanced NF-kB activity
Procedure, shortened: (§1)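 Cytotoxic wells were those whose IncuCyte confluency was below 70% of agonist controls in both mask sets. The cells were RAW-Dual macrophages at 50,000 cells/well in DMEM on 384-well plates, dosed with 50 nL of library stock by pin tool, stimulated with a PRR agonist 1 h later, and kept at 37 °C, 5% CO2 for 20 hours. IRF and NF-κB reporter activity, as fold change over agonist-alone wells, came from supernatant read by QuantiLuc luminescence and QuantiBlue absorbance, respectively.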

[2] = test system: RAW-Dual; experiment: NF-kB SEAP reporter activity, fold change vs agonist alone; higher = enhanced NF-kB activity; details: library stock concentration (final ~1000-fold dilution): 10 mM
Procedure, shortened: as §1

[3] = test system: RAW-Dual; experiment: NF-kB SEAP reporter activity, fold change vs agonist alone; cytotoxicity flag (confluency mask): cytotoxic (confluency <70% of control); higher = enhanced NF-kB activity
Procedure, shortened: as §1

[4] = agonist: ODN 1826 (TLR9) 0.5 ug/mL
[5] = agonist: Pam2CSK4 (TLR2/6) 0.1 ug/mL
[6] = agonist: Pam3CSK4 (TLR2/1) 0.1 ug/mL
[7] = cytotoxicity flag (confluency mask): not cytotoxic, agonist: Imiquimod (TLR7) […]
[8] = cytotoxicity flag (confluency mask): not cytotoxic, agonist: MPLA (TLR4) […]
[9] = cytotoxicity flag (confluency mask): cytotoxic (confluency <70% of control), agonist: Imiquimod (TLR7) […]
[10] = cytotoxicity flag (confluency mask): cytotoxic (confluency <70% of control), agonist: MPLA (TLR4) […]

COc1cc(CCC(=O)CC(O)CCc2ccc(O)c(OC)c2)ccc1O (stereo unspecified) (library stock concentration (final ~1000-fold dilution): 10 mM)
NF-kB SEAP reporter activity ([1]; agonist: LPS (TLR4) 0.1 ug/mL): 1.4 | NF-kB SEAP reporter activity [1, 4]: 1.07 | NF-kB SEAP reporter activity [1, 5]: 0.979 | NF-kB SEAP reporter activity [1, 6]: 1.25

COc1cc(CCC(=O)CC(O)CCc2ccc(O)c(OC)c2)ccc1O (stereo unspecified)
NF-kB SEAP reporter activity [2, 7]: 1.04 | NF-kB SEAP reporter activity [2, 8]: 1.1

COC(=O)C1=C(C)NC(C)=C(C(=O)OC2CCCN(Cc3ccccc3)C2)C1c1cccc([N+](=O)[O-])c1.Cl (stereo unspecified) (library stock concentration (final ~1000-fold dilution): 10 mM)
NF-kB SEAP reporter activity ([1]; agonist: LPS (TLR4) 0.1 ug/mL): 1.22 | NF-kB SEAP reporter activity [1, 4]: 0.381 | NF-kB SEAP reporter activity [1, 5]: 0.365 | NF-kB SEAP reporter activity [1, 6]: 0.368

COC(=O)C1=C(C)NC(C)=C(C(=O)OC2CCCN(Cc3ccccc3)C2)C1c1cccc([N+](=O)[O-])c1.Cl (stereo unspecified)
NF-kB SEAP reporter activity [2, 7]: 0.718 | NF-kB SEAP reporter activity [2, 8]: 0.978

CN(C)CCOc1ccc(-c2nc(-c3ccncc3)c(-c3ccc4c(c3)CC/C4=N\O)[nH]2)cc1
NF-kB SEAP reporter activity [2, 7]: 0.946 | NF-kB SEAP reporter activity [2, 8]: 1.02

CN(C)CCOc1ccc(-c2nc(-c3ccncc3)c(-c3ccc4c(c3)CC/C4=N\O)[nH]2)cc1 (library stock concentration (final ~1000-fold dilution): 10 mM)
NF-kB SEAP reporter activity ([1]; agonist: LPS (TLR4) 0.1 ug/mL): 5 | NF-kB SEAP reporter activity [1, 4]: 0.964 | NF-kB SEAP reporter activity [1, 5]: 1.49 | NF-kB SEAP reporter activity [1, 6]: 0.882

OCCn1cc(-c2ccc3c(c2)CC/C3=N\O)c(-c2ccncc2)n1
NF-kB SEAP reporter activity [2, 7]: 1.65 | NF-kB SEAP reporter activity [2, 8]: 1.57

CS(=O)(=O)c1ccc(Oc2cc(F)cc(C#N)c2)c2c1C(O)C(F)(F)C2 (stereo unspecified) (library stock concentration (final ~1000-fold dilution): 10 mM)
NF-kB SEAP reporter activity ([1]; agonist: LPS (TLR4) 0.1 ug/mL): 1.07 | NF-kB SEAP reporter activity [1, 4]: 1.35 | NF-kB SEAP reporter activity [1, 5]: 1.01 | NF-kB SEAP reporter activity [1, 6]: 1.2

O=C(NO)c1ccc(CC(=O)N(CCO)c2ccccc2)cc1 (library stock concentration (final ~1000-fold dilution): 10 mM)
NF-kB SEAP reporter activity ([1]; agonist: LPS (TLR4) 0.1 ug/mL): 1.94 | NF-kB SEAP reporter activity [1, 4]: 1.74 | NF-kB SEAP reporter activity [1, 5]: 0.801 | NF-kB SEAP reporter activity [1, 6]: 1.21

COc1ccc(CCNCC(O)COc2cccc(C)c2)cc1OC.Cl (stereo unspecified)
NF-kB SEAP reporter activity [2, 8]: 1.06

COc1ccccc1N1CCN(CC(O)COc2cccc3ccccc23)CC1.Cl.Cl (stereo unspecified) (library stock concentration (final ~1000-fold dilution): 10 mM)
NF-kB SEAP reporter activity ([1]; agonist: LPS (TLR4) 0.1 ug/mL): 0.815 | NF-kB SEAP reporter activity [1, 4]: 0.929 | NF-kB SEAP reporter activity [1, 5]: 0.819 | NF-kB SEAP reporter activity [1, 6]: 0.805

O=C(NO)c1ccc(CC(=O)N(CCO)c2ccccc2)cc1
NF-kB SEAP reporter activity [2, 7]: 1.15 | NF-kB SEAP reporter activity [2, 8]: 1.79

COc1ccccc1N1CCN(CC(O)COc2cccc3ccccc23)CC1.Cl.Cl (stereo unspecified)
NF-kB SEAP reporter activity [2, 7]: 1.01 | NF-kB SEAP reporter activity [2, 8]: 0.766

CCCCN(Cc1ccc(C(=O)NO)cc1)C(=O)Nc1ccccc1
NF-kB SEAP reporter activity [2, 7]: 1.52 | NF-kB SEAP reporter activity [2, 8]: 2.9

CCCCN(Cc1ccc(C(=O)NO)cc1)C(=O)Nc1ccccc1 (library stock concentration (final ~1000-fold dilution): 10 mM)
NF-kB SEAP reporter activity ([1]; agonist: LPS (TLR4) 0.1 ug/mL): 6.63 | NF-kB SEAP reporter activity [1, 4]: 2.5 | NF-kB SEAP reporter activity [1, 5]: 1.18 | NF-kB SEAP reporter activity [1, 6]: 1.73

CS(=O)(=O)c1ccc(Oc2cc(F)cc(C#N)c2)c2c1C(O)C(F)(F)C2 (stereo unspecified)
NF-kB SEAP reporter activity [2, 7]: 1.03 | NF-kB SEAP reporter activity [2, 8]: 1.16

COc1cc(C(=O)N(CCCc2ccccc2)Cc2ccc(CC(=O)O)cc2)cc(OC)c1C
NF-kB SEAP reporter activity [2, 7]: 1.1 | NF-kB SEAP reporter activity [2, 8]: 1.11

COc1ccc(CCNCC(O)COc2cccc(C)c2)cc1OC.Cl (stereo unspecified) (library stock concentration (final ~1000-fold dilution): 10 mM)
NF-kB SEAP reporter activity ([1]; agonist: LPS (TLR4) 0.1 ug/mL): 1.02 | NF-kB SEAP reporter activity [1, 4]: 0.846 | NF-kB SEAP reporter activity [1, 5]: 0.999 | NF-kB SEAP reporter activity [1, 6]: 1.08

OCCn1cc(-c2ccc3c(c2)CC/C3=N\O)c(-c2ccncc2)n1 (library stock concentration (final ~1000-fold dilution): 10 mM)
NF-kB SEAP reporter activity ([1]; agonist: LPS (TLR4) 0.1 ug/mL): 2.47 | NF-kB SEAP reporter activity [1, 4]: 1.5 | NF-kB SEAP reporter activity [1, 5]: 1.34 | NF-kB SEAP reporter activity [1, 6]: 2.22

COc1cc(C(=O)N(CCCc2ccccc2)Cc2ccc(CC(=O)O)cc2)cc(OC)c1C (library stock concentration (final ~1000-fold dilution): 10 mM)
NF-kB SEAP reporter activity ([1]; agonist: LPS (TLR4) 0.1 ug/mL): 1.19 | NF-kB SEAP reporter activity [1, 4]: 0.976 | NF-kB SEAP reporter activity [1, 5]: 0.823 | NF-kB SEAP reporter activity [1, 6]: 0.908

CC(C)CNc1ccnc(NCc2csc(-c3ccccc3)n2)n1.Cl (library stock concentration (final ~1000-fold dilution): 10 mM)
NF-kB SEAP reporter activity ([3]; agonist: LPS (TLR4) 0.1 ug/mL): 1.62 | NF-kB SEAP reporter activity [3, 4]: 0.221 | NF-kB SEAP reporter activity [3, 5]: 0.625 | NF-kB SEAP reporter activity [3, 6]: 0.446

CC(C)CNc1ccnc(NCc2csc(-c3ccccc3)n2)n1.Cl
NF-kB SEAP reporter activity [2, 9]: 1.85 | NF-kB SEAP reporter activity [2, 10]: 1.47

Nc1ccn(C2OC(CO)C(O)C2(F)F)c(=O)n1 (stereo unspecified) (library stock concentration (final ~1000-fold dilution): 10 mM)
NF-kB SEAP reporter activity ([3]; agonist: LPS (TLR4) 0.1 ug/mL): 0.91 | NF-kB SEAP reporter activity [3, 4]: 1.88 | NF-kB SEAP reporter activity [3, 5]: 1.18 | NF-kB SEAP reporter activity [3, 6]: 1.05

Nc1ccn(C2OC(CO)C(O)C2(F)F)c(=O)n1 (stereo unspecified)
NF-kB SEAP reporter activity [2, 9]: 2.14 | NF-kB SEAP reporter activity [2, 10]: 1.35

CCCCCCOC(=O)c1cc(O)c(=O)c2c(O)c(O)c(OC)cc2c1
NF-kB SEAP reporter activity [2, 7]: 1.2 | NF-kB SEAP reporter activity [2, 8]: 0.857

CCCCCCOC(=O)c1cc(O)c(=O)c2c(O)c(O)c(OC)cc2c1 (library stock concentration (final ~1000-fold dilution): 10 mM)
NF-kB SEAP reporter activity ([1]; agonist: LPS (TLR4) 0.1 ug/mL): 0.614 | NF-kB SEAP reporter activity [1, 4]: 0.459 | NF-kB SEAP reporter activity [1, 5]: 0.599 | NF-kB SEAP reporter activity [1, 6]: 0.895

NC(=O)c1cccc2nc(-c3ccc(C4CCCN4)cc3F)[nH]c12 (stereo unspecified) (library stock concentration (final ~1000-fold dilution): 10 mM)
NF-kB SEAP reporter activity ([1]; agonist: LPS (TLR4) 0.1 ug/mL): 0.553 | NF-kB SEAP reporter activity [1, 4]: 0.198 | NF-kB SEAP reporter activity [1, 5]: 1.03 | NF-kB SEAP reporter activity [1, 6]: 1

NC(=O)c1cccc2nc(-c3ccc(C4CCCN4)cc3F)[nH]c12 (stereo unspecified)
NF-kB SEAP reporter activity [2, 7]: 1.14 | NF-kB SEAP reporter activity [2, 8]: 0.748

COC(=O)CC(O)(CCCC(C)(C)O)C(=O)OC1C(OC)=CC23CCCN2CCc2cc4c(cc2C13)OCO4 (stereo unspecified) (library stock concentration (final ~1000-fold dilution): 10 mM)
NF-kB SEAP reporter activity ([3]; agonist: LPS (TLR4) 0.1 ug/mL): 0.397 | NF-kB SEAP reporter activity [3, 4]: 0.169 | NF-kB SEAP reporter activity [3, 5]: 0.0771 | NF-kB SEAP reporter activity [3, 6]: 0.133

COC(=O)CC(O)(CCCC(C)(C)O)C(=O)OC1C(OC)=CC23CCCN2CCc2cc4c(cc2C13)OCO4 (stereo unspecified)
NF-kB SEAP reporter activity [2, 9]: 0.141 | NF-kB SEAP reporter activity [2, 10]: 0.255

Cc1ccc(C(=O)N(CCCN)C(c2oc3cc(Cl)ccc3c(=O)c2Cc2ccccc2)C(C)C)cc1.Cl (stereo unspecified)
NF-kB SEAP reporter activity [2, 7]: 0.905 | NF-kB SEAP reporter activity [2, 8]: 1.03

Cc1ccc(C(=O)N(CCCN)C(c2oc3cc(Cl)ccc3c(=O)c2Cc2ccccc2)C(C)C)cc1.Cl (stereo unspecified) (library stock concentration (final ~1000-fold dilution): 10 mM)
NF-kB SEAP reporter activity ([1]; agonist: LPS (TLR4) 0.1 ug/mL): 0.189 | NF-kB SEAP reporter activity [1, 4]: 0.953 | NF-kB SEAP reporter activity [1, 5]: 0.344 | NF-kB SEAP reporter activity [1, 6]: 0.73

Oc1cc(CNC(=S)/C=C/c2cc(O)c(O)c(Br)c2)cc(O)c1O (library stock concentration (final ~1000-fold dilution): 10 mM)
NF-kB SEAP reporter activity ([1]; agonist: LPS (TLR4) 0.1 ug/mL): 3.51 | NF-kB SEAP reporter activity [1, 4]: 2.77 | NF-kB SEAP reporter activity [1, 5]: 1.67 | NF-kB SEAP reporter activity [1, 6]: 0.821

Oc1cc(CNC(=S)/C=C/c2cc(O)c(O)c(Br)c2)cc(O)c1O
NF-kB SEAP reporter activity [2, 7]: 1.78 | NF-kB SEAP reporter activity [2, 8]: 2.29
